Sampled rows, rich in hits. Any-hit rate of the full collection: about 3.1%.
D3 antag = blocks the human D3 dopamine receptor | D3R cells, DiscoveRx beta-arrestin luminescence, antagonist mode; stronger effect = lower value | max response, negative = inhibition, % | 360,000 compounds, 2.5% hits | AID 652054; in the data active = max response below about -50%; inconclusive = no clear call, values can overlap the other calls; also: % is scaled to controls: 0 for no effect and ±100 for the full control effect
Target sequence (P35462 whole entry, looked up): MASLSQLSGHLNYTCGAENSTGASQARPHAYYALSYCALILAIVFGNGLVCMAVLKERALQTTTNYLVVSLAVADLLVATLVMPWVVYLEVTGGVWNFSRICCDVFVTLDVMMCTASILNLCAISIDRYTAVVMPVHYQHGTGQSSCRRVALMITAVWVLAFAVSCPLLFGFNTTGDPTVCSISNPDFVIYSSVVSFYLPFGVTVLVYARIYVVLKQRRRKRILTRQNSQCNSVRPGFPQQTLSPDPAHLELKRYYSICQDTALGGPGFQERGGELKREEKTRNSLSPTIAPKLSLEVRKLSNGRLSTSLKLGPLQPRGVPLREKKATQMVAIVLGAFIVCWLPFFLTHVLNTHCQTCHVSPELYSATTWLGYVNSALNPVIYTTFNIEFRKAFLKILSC
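Cells expressing the human receptor were seeded at 1500 cells/well, incubated overnight at 37 degrees C in 5% CO2, then exposed to library compounds with dopamine controls for 90 minutes at 37 degrees C before luminescent detection.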
D3 ag = D3 dopamine receptor (human) agonism; D3R DiscoveRx beta-arrestin cells, luminescence, 90 min; max activation, %; 410,000 compounds, 0.58% hits; AID 652048; in the data active = max activation above about 30%; also: 0% is about no effect
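Agonist-mode cell screen: cells plated at 1500/well and incubated overnight at 37 °C, then exposed to library compounds for 90 min at 37 °C. Detection reagent was added for 30–60 min at room temperature, and luminescence was read.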
uPA generation = inhibitors of cell surface uPA generation; cell surface uPA generation assay, qHTS; Potency, µM (top dose mostly 38.3 µM), without a hit: top-dose activity change, negative = inhibition, usual class: inhibitors; 330,000 compounds, 0.31% hits; active = well fitted inhibition curve with a large enough effect; inconclusive = small, poorly fitted or top-dose-only effect; inactive = no such curve, though single readings can be large or run the other way; tested in mouse RAW 264.7 cells; also: potency is read from the fitted curve at half-maximal effect; % is scaled to controls: 0 for no effect and ±100 for the full control effect; nearly all actives have a fitted effect of over 55% in size
RGS4 inh = inhibitors of human regulator of G protein signaling 4. P49798. Transcreener GDP fluorescence polarization, RGS4-accelerated GTP hydrolysis. Potency, µM (highest dose often 114 µM), without a hit: top-dose activity change, negative = inhibition, hits mostly inhibitors. 390,000 compounds, 0.039% hits. AID 504845; active = well fitted inhibition curve with a large enough effect; inconclusive = small, poorly fitted or top-dose-only effect; inactive = no such curve, though single readings can be large or run the other way; also: potency is read from the fitted curve at half-maximal effect; % is scaled to controls: 0 for no effect and ±100 for the full control effect; nearly all actives have a fitted effect of over 75% in size
Target sequence (P49798 whole entry, looked up): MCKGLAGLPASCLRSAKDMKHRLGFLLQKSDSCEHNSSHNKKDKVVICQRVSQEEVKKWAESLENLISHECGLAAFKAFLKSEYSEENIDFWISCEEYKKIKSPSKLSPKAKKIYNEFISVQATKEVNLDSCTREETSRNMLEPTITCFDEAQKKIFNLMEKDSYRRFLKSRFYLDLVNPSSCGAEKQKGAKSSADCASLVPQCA
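MLSMR compounds (23 nl, pin-transferred) preincubated 10 min at room temperature with a 500nM (2x) first reagent, then RGS4 at 900nM (2x) plus Transcreener GDP mix added; fluorescence polarization (620/688 nm) read before and after 90 min at 30 °C.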
* = called active by the depositor; ? = inconclusive; nt = no result given; ! = a repeat was not active; [ ] = remark or other dose.

SMILES	D3 antag	D3 ag	uPA generation	RGS4 inh
O=C(CSCc1ccc(F)cc1)N1CCN(c2ccc(Cl)cc2)CC1	nt	80*	nt	2%
N#CC1=C(c2ccccc2)/C(=C/c2ccccc2)OC1=O	-59*	-11	-7%	?
COc1ccc(C2CC(=O)c3c([nH]c(C(=O)OC4CCCCCC4)c3C)C2)cc1 (configuration not stated)	nt	1	nt	2%
Cn1nnnc1SCC(=O)Nc1nc(-c2ccccc2)c(-c2ccccc2)o1	-53*	-7	-9%	-17%
Cc1n[nH]c(C)c1S(=O)(=O)N1CCCC(C(=O)Nc2ccc(Cl)cc2)C1 (configuration not stated)	nt	-11	nt	1%
CCOC(=O)N1CCN(C(=O)CN(Cc2ccc(Cl)cc2)S(C)(=O)=O)CC1	6	-2	0%	0%
CC1(C)S[C@@H]2[C@H](NC(=O)[C@H](N)c3ccccc3)C(=O)N2[C@H]1C(=O)OC1OC(=O)c2ccccc21 (some centres not stated)	-67*	-34	-5%	9%
O=C(NCc1ccccc1Cl)c1ccc(CSc2nc3ccncc3[nH]2)cc1	-26	-8	0%	1%
CCN(CC)CCCNC(=O)c1ccc2c3n(nc2c1)-c1ccc(Cl)cc1CO3	-116*	-66	?	11%
COc1ccc(C2CC(=O)Oc3c(C(CCN4CCN(c5ccccc5)CC4)c4ccc(N(C)C)cc4)c(OC)cc(OC)c32)cc1 (configuration not stated)	-84*	-47	3%	9%
COc1cccc(-c2cc(C(=O)Nc3ccn(Cc4ccc(C)cc4)n3)no2)c1	5	35*!	5%	17%[11.4 µM]
Cc1ccn2c(CNCCCn3cccn3)c(C(=O)N3CCCCCC3)nc2c1	-58*	-15	-3%	-26%
COc1ccc(C(CNc2ncnc3sc(C)c(C)c23)N(C)C)cc1 (configuration not stated)	-71*	-14	-2%	13%
COc1ccc(C(=O)N2CCN(Cc3cc(=O)n4nc(-c5ccccc5C)sc4n3)CC2)cc1OC	nt	-7	nt	11%
Cc1ccccc1C(=O)N/N=C/c1cccc2ccccc12	-4	-1	-24%	3%
CC(C)(C)C(c1nc2ccccc2[nH]1)n1c(-c2ccsc2)nc2ccccc21 (configuration not stated)	3	1	nt	nt
Cc1cc(C)cc(OCc2cc(=O)n3c4c(sc3n2)CCCC4)c1	nt	7	nt	-8%
Cc1ccc(C(=O)NCCN2C3=NC[C@H](Cc4ccc(O)cc4)N3C[C@H]2Cc2ccc(O)cc2)cc1Br	?	-53	-3%	-11%
COc1ccc(-n2c(=O)c3ccccc3n(Cc3ccc(F)cc3Cl)c2=O)cc1OC	nt	2	nt	14%
Cc1ccc(S(=O)(=O)Nc2ccc(N3CCN(C)CC3)nc2)cc1	-59*	-16	-3%	-12%
COc1ccc(C(=O)Nc2cc(C(=O)c3ccccc3)c(C)oc2=O)cc1	-62*	-8	-13%	?
CC(C)OC(=O)c1cc(C(=O)OC(C)C)cc([N+](=O)[O-])c1	nt	11	nt	nt
CCCCNC(=O)O[C@@H]1C[C@@H]2CCN3C(=O)CCC[C@H]([C@H]1CC)[C@H]23	12	9	10%	?
O=C(CSc1n[nH]c(-c2ccccc2)n1)NCCc1ccccc1	nt	7	nt	16%
Cc1cc2oc(=O)cc(Cn3ncc(Cl)c(Cl)c3=O)c2cc1Cl	-77*	-10	-10%	-10%
SMILES	D3 antag	D3 ag	uPA generation	RGS4 inh
CN1CCN(C(CNC(=O)C(=O)Nc2ccc3c(c2)OCCO3)c2ccc(F)cc2)CC1 (configuration not stated)	-1	108*	3%	-1%
CCN(c1ccccc1)S(=O)(=O)c1ccc(NC(=O)c2nc(S(C)(=O)=O)ncc2Cl)cc1	-93*	-25	?	?
COc1ccc(CN2C(=O)C(Cc3ccccc3)Nc3ncnc(N4CCN(c5ccccc5)CC4)c32)cc1 (configuration not stated)	-111*	-47	-2%	0%
CC(=O)N1CCN(C(=O)c2oc3ccccc3c2C)CC1	-11	-3	-19%	-14%
COc1ccc(C)cc1NC(=O)CCN1CCN(C/C=C/c2ccccc2)CC1	-52*	-15	-8%	5%
CC(=O)c1c(C)[nH]c(C(=O)OCC(=O)c2ccc(C)s2)c1C	-3	44*	-9%	15%
Cc1nc(N)nc(N/N=C/c2c(F)cccc2Cl)n1	-17	-18	-5%	-3%
CC(C)(C)c1ccccc1OCCCCCNCCO	-86*	-25	nt	-15%
O=C(C1CCCN(c2ncnc3c2nc2n3CCCCC2)C1)N1CCN(c2cccc(Cl)c2)CC1 (configuration not stated)	63	-10	-12%	-22%
COC(=O)C1=C[C@@H](C(=O)OC)C2C3=C(C(=O)[C@]2(C)NC(=O)c2ccccc2)[C@H](C)[C@@H]2C(=O)N(C)C(=O)[C@@H]2[C@@H]3C1 (some centres not stated)	nt	nt	nt	-4%
CCN1CCC(C(=O)NC(c2ccc(F)cc2)c2ncccc2C)CC1 (configuration not stated)	?	-15	nt	nt
Cc1ccc(SCC(=O)NNC(=O)c2ccccc2)cc1C	-70*	-16	nt	19%
CCOCCCNc1ncnc2c1cnn2-c1ccc(C)c(C)c1	nt	0	nt	5%
CSc1ccc(C2C(C(=O)c3ccco3)=C(O)C(=O)N2c2nnc(SC)s2)cc1 (configuration not stated)	11	-12	?	?
NC(=O)c1ccc[n+]([C@@H]2O[C@H](COP(=O)([O-])OP(=O)(O)OC[C@H]3O[C@@H](n4cnc5c(N)ncnc54)[C@H](O)[C@@H]3O)[C@@H](O)[C@H]2O)c1	nt	8	nt	nt
COC(=O)C(CCSC)NC(=O)C1CCN(c2ncnc3c2nc2n3CCCCC2)CC1 (configuration not stated)	nt	-1	nt	-11%
CCC(=O)Nc1cc(C(=O)NCC2CCCN2CC)c(OC)cc1N(C)C (configuration not stated)	-91*	-38	nt	-2%
COc1ccccc1NC(=O)CSc1nnc(-c2ccc(C)cc2)o1	-22	-2	-9%	-5%
O=C(Nc1nc2n(n1)C(c1ccc(Cl)cc1)CC(c1ccc(Cl)cc1)N2)c1ccco1 (configuration not stated)	-53*	-12	-3%	23%
CN1C(=O)/C(=C/c2cc(C(C)(C)C)c(O)c(C(C)(C)C)c2)NC1=S	-58*	4	8%	-30%
Cc1cc(C(=O)NCCc2ccccc2)ccc1[N+](=O)[O-]	-55*	-12	4%	15%
O=C(NN1C(=O)c2ccccc2NC1c1ccc([N+](=O)[O-])o1)c1ccc([N+](=O)[O-])cc1 (configuration not stated)	-61*	1	-13%	-27%
O=C(OCCN1CCCCC1)c1ccccc1Br	-22	-22	-20%	-21%
COCCC(=O)N1CCCC(C(=O)c2ccccc2SC)C1 (configuration not stated)	-59*	-6	-1%	-36%
COc1ccc(C(CNC(=O)C(C)Oc2ccc(Br)cc2)N2CCCCC2)cc1 (configuration not stated)	-92*	-18	-10%	-9%
COc1ccc(C)cc1NC(=O)NCCC1=CCCCC1	-72*	-30	nt	10%
Cc1ccc2cc(CCNC(=O)c3ccco3)c(=O)[nH]c2c1	-103*	6	-9%	0%
Cc1ccc(S(=O)(=O)N2CC3(C)CN(S(=O)(=O)c4ccc(C)cc4)CC(C)(C2)C3)cc1	19	31*	nt	-4%
Cc1[nH]n(-c2ccccc2)c(=S)c1C=Nc1cccc([N+](=O)[O-])c1	-100*	-5	-1%	-193%
Cc1cccc(N2CCN(C(=O)CCc3c(C)nc4c(c3C)c(=O)n(C)c(=O)n4C)CC2)c1C	nt	5	nt	3%
